Results filed as inconclusive are left out. Active and inactive are the calls of the source. The call rests on the fitted dose curve; in most records, active means well fitted curve in the direction sought with a large enough effect; inconclusive means small, poorly fitted or top-dose-only effect, or another doubt; inactive means no such curve, though single readings can be large; an effect the other way counts as inactive or inconclusive.
How the values were obtained:
[1] = qHTS to identify inhibitors of the type 1 interferon - major histocompatibility complex class I in skeletal muscle: primary screen against the NCATS Pharmaceutical Collection (AID 1347407);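 further: luminescence of HiBiT knocked into endogenous HLA-B as interferon-induced MHC class I level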
Procedure, shortened: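 Cells were seeded with 4 ng/ml IFN-beta, incubated 1 h, then dosed with compounds over eight 1:5 steps up to 46 uM final. After 24 h at 37 C, HiBiT lytic reagent was added and luminescence read after 10 min lysis in the dark.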

[2] = target: Protein phosphatase 1D (Homo sapiens) (UniProt O15297); assay: RapidFire Mass Spectrometry qHTS Assay for Modulators of WT P53-Induced Phosphatase 1 (WIP1) (AID 1347424);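 further: amount of dephosphorylated VEPPL-S-QETFS peptide product formed by WIP1; series mostly up to about 63 µM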
Sequence of Protein phosphatase 1D (Homo sapiens) (O15297 whole entry, looked up): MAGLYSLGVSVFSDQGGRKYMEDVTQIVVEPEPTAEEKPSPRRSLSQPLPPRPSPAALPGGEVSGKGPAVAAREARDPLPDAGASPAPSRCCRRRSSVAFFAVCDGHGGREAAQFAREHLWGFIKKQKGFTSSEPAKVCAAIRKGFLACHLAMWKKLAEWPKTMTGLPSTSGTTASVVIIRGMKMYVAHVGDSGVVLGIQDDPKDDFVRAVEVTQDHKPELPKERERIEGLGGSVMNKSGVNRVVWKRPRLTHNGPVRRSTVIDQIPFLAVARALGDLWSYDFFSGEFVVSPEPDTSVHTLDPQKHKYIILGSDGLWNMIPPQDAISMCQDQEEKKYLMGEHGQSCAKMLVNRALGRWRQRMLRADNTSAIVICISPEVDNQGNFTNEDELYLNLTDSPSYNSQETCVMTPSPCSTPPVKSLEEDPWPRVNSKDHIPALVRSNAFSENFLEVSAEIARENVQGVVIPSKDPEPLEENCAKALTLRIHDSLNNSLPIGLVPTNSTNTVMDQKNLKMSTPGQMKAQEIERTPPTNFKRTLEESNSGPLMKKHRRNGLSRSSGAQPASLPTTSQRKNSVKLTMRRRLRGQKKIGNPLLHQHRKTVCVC
Procedure, shortened: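 WIP1 (10 nM final) was preincubated 1 h at room temperature with compounds in Tris-HCl pH 7.5, 30 mM MgCl2, TCEP, EGTA, BSA; 2 uM VEPPL-pS-QETFS phosphopeptide was added for 5 min, quenched with formic acid, and dephosphorylated product quantified by RapidFire MS.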

[3] = target: Protein phosphatase 1D (Homo sapiens) (UniProt O15297); assay: Rhodamine-PBP qHTS Assay for Modulators of WT P53-Induced Phosphatase 1 (WIP1) (AID 1347425)
Procedure, shortened: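 5 nM WIP1 + 10 uM Rh-PBP, 50 mM Tris pH 7.5, 30 mM MgCl2, 1 mM TCEP, 0.1 mM EGTA, BSA; cpds pinned, 1 hr RT; + 10 uM phosphopeptide; fluorescence 1-min reads x 11 min; delta = f1 - f0.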

[4] = Primary qHTS for inhibitors of La Crosse Virus (LACV) - induced cell death in SH-SY5Y cells (AID 1508616);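 further: top concentration of the series differs between compounds; higher means more rescue of cells from virus-induced death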
Procedure, shortened: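 SH-SY5Y cells (6000/well) plated 24 h, then given compounds by pin transfer and LACV at 0.01 MOI for 6 days at 37C. Viability measured by ATPLite luminescence, normalized to infected DMSO and uninfected DMSO.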

[5] = target: Calcium and integrin-binding protein 1 (Homo sapiens) (UniProt Q99828); assay: Primary qHTS for Identification of Calcium Integrin Binding Protein 1 (CIB1) Competitor (AID 1508620);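 further: GST tagged CIB1 binding a fluorescein labelled alphaIIb integrin peptide tracer; top concentration of the series differs between compounds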
Sequence of Calcium and integrin-binding protein 1 (Homo sapiens) (Q99828 whole entry, looked up): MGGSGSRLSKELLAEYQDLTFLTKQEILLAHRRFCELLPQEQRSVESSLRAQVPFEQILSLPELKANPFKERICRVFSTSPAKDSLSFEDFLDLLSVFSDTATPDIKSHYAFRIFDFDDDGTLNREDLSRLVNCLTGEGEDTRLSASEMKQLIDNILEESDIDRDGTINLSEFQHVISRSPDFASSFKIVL
Procedure, shortened: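 Fluorescence polarization competition: CIB1-GST (1 uM final) preincubated with compound 15 min at room temperature, then FITC-labeled alphaIIb peptide (100 nM final) added for another 15 min. Polarization read at Ex 480/Em 540.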

Measured: outcome

COC(=O)c1cccnc1
inactive: all assays above

CCCCCCCC(=O)OCC(O)CO (stereo not given)
inactive: all assays above

NS(=O)(=O)c1cc(C2(O)NC(=O)c3ccccc32)ccc1Cl (stereo not given)
inactive: all assays above

CC(=O)OCC(COC(C)=O)OC(C)=O
inactive: all assays above

NS(=O)(=O)c1ccc(NC(=O)CCC(=O)O)cc1
inactive: all assays above

NC(=O)NS(=O)(=O)c1ccc(N)cc1
inactive: all assays above

NS(=O)(=O)c1ccc(C(=O)O)cc1
inactive: all assays above

Cc1ccsc1/C=C/C1=NCCCN1C
inactive: all assays above

CC1CC(OC(=O)c2ccccc2O)CC(C)(C)C1 (stereo not given)
inactive: all assays above

COc1ccc(C(=O)N2CCN(CC(=O)N3CCOCC3)CC2)cc1
inactive: all assays above

Nc1ncnc(Nc2ccccc2)n1
inactive: all assays above

CC(C(=O)O)c1ccc2c(c1)Cc1cccnc1O2 (stereo not given)
inactive: all assays above

Cn1cc(C(=O)[C@@H]2CCc3nc[nH]c3C2)c2ccccc21
inactive: all assays above

CCN[C@H]1CN(CCCOC)S(=O)(=O)c2sc(S(N)(=O)=O)cc21
inactive: all assays above

CCC(C)(CN(C)C)OC(=O)c1ccccc1 (stereo not given)
inactive: all assays above

CC[N+](C)(CC)CCOC(=O)C1c2ccccc2Oc2ccccc21
inactive: all assays above

CC(CN(C)C)C(C)(O)Cc1ccc(Cl)cc1 (stereo not given)
inactive: all assays above

O=c1[nH]c(=O)c2ccccc2o1
inactive: all assays above

CC(=O)OCC(=O)[C@@]1(O)CC[C@H]2[C@@H]3CCC4=CC(=O)C=C[C@]4(C)[C@@]3(F)[C@@H](O)C[C@@]21C
inactive: all assays above

COc1ccccc1OC(=O)Oc1ccccc1OC
inactive: all assays above

O=C(O)Cc1cn(-c2ccccc2)nc1-c1ccc(Cl)cc1
inactive: all assays above

O=C(O)CCCc1ccccc1
inactive: all assays above

O=C(O)c1cc(=O)c2ccccc2o1
inactive: all assays above

CCN(CC)C(=O)c1cccc(C)c1
inactive: all assays above

O=C(/C=C/c1ccccc1)OCc1ccccc1
inactive: all assays above

Cc1c(N(C)C)c(=O)n(-c2ccccc2)n1C
inactive: all assays above

CCCC(O)C(CC)CO (stereo not given)
inactive: all assays above

OCc1ccc(Cl)cc1Cl
inactive: all assays above

O[C@@H]1CO[C@H]2[C@@H]1OC[C@@H]2O
inactive: all assays above

NC(=O)CCCCC1CCSS1 (stereo not given)
inactive: all assays above

COc1ccccc1Oc1c(NS(=O)(=O)c2ccc(C(C)(C)C)cc2)nc(-c2ncccn2)nc1OCCO
inactive: all assays above
